Laboratory results reported in ChEMBL document CHEMBL4513216, “Probing the Open Global Health Chemical Diversity Library for Multistage-Active Starting Points for Next-Generation Antimalarials” (ACS Infect Dis, 2020).
Out of some 65,000 compounds screened, about 2,100 (3.2%) showed an effect of 50% or more. The median lay at about -52%. The sample as a whole holds a higher share of strong results than the screen did.

test system: Plasmodium falciparum; assay: Screen against P. falciparum Asexual Blood Stage (ABS), at 5uM; type: functional, Dd2; conditions: tested at 5 uM

Compound	INHIBITION [%]
CCN1CCOCC12CCN(c1nccs1)CC2	-144
CCC1=NC2(CCC(C(=O)Nc3ccc(C)nc3)CC2)C(=O)N1C (stereo not drawn)	-28.2
NC(=O)NCCC(=O)NCc1cccnc1N1CCc2ccccc2C1	-73
O=C(NC1CC1)C1CCc2nnc(C3CC3)n21 (stereo not drawn)	-100
Cn1cc(CN2CCCC23CCN(c2nc4ccccc4s2)CC3)cn1	51.7
CC(C)c1[nH]c2ncccc2c1CN1CCC(O)CC1	-59.2
CC(C)(C)OC(=O)N1CCCc2ccc(NCc3ccon3)cc21	-31.3
O=C1COC2(CCN(Cc3ccoc3)CC2)CN1c1ccsc1	-66
OCCOc1ccccc1CN1CCCC(O)(CO)C1 (stereo not drawn)	-48.1
Cc1ccc(OCc2nnc(SCC3CCCN(C)C3)o2)cc1 (stereo not drawn)	29.8
CN(C)CC(C)(C)Cn1cnc(-c2ccccc2)c1-c1ncc[nH]1	-81.8
Cc1nc(CNCc2c(C)nn(C)c2N2CCOCC2)cs1	27.5
CCOc1ccc(Cl)cc1C(C(=O)O)N1CCCC1 (stereo not drawn)	2.39
N#Cc1cc(C#N)c(SCCC(=O)Nc2ccc(F)cc2)nc1N	13.7
O=C1[C@H]2CN(c3ncccn3)C[C@H]2CN1CC1CC1	-51.9
CO[C@@H]1c2ccccc2C2(CCN(C(=O)CNC(=O)C(C)C)CC2)[C@H]1O	-62.3
Cc1ccc(CN(C)CC2(O)CCCN(C)C2)o1 (stereo not drawn)	54.2
Cc1ccsc1CNCCCOc1ccccn1	54.4
CC(C)C(=O)NCCC(=O)N1CCN(c2ccccn2)CC1	-172
Cc1nc(COCc2cnc3n2CCN(C)C3C)cs1 (stereo not drawn)	-63.4
COC1(CNC(=O)NCCOc2ccccc2)CCSC1 (stereo not drawn)	-45.4
Cc1cnc(N2CCC3(CC2)CC3CN(C)Cc2cccnc2)nc1 (stereo not drawn)	-28
COc1cccc(-c2cc(NCCO)nc3[nH]ccc23)n1	-62.1

Compound	INHIBITION [%]
Cc1cc(C2CCCN2CCC(=O)N2CCc3sccc3C2)no1 (stereo not drawn)	-1.53
Cc1cccc(Nc2cc(C)nc(C3CCN(C(C)C)C3)n2)n1 (stereo not drawn)	-36.6
CC(C)n1c(=O)c2ccccc2n(CCCN(C)C)c1=O	59.5
O=C(CCCNCc1ccc(Cl)c2cccnc12)NC1CC1	11.3
FC(F)(F)c1cccc(C2(CNCc3ccncc3)CCOCC2)c1	51
CNc1cc(C)nc(C2COCCN2Cc2csc(C)n2)n1 (stereo not drawn)	-146
Cn1cnnc1C1CCCN(C(=O)NCCn2ccnc2)C1 (stereo not drawn)	-164
COc1ccc2c(c1)C(=O)NC1(CC2)CCN(Cc2ccccn2)C1 (stereo not drawn)	-30.5
CS(=O)(=O)NC[C@H]1Cn2c(-c3ccccc3)cnc2CO1	-21
O=C(CNCCn1cccn1)NCC1(c2ccccc2)CCC1	-77
Cc1cccc(CN(Cc2ccccn2)Cc2ncc(C(C)(C)C)o2)c1	60.4
COc1ccc(-c2cnc(N(C)C)nc2C2CNCCO2)cc1 (stereo not drawn)	28.8
COc1ncc(CN2C[C@@H]3CC[C@@](O)(c4ccc(C)cn4)[C@@H]3C2)cn1	-72.4
Cc1ccccc1C(C(=O)NCCSC(C)C)N(C)C (stereo not drawn)	50.3
Cn1ccnc1CNCCNc1ncc(Cl)cc1Cl	41.8
CN(C)CCn1c(=O)n(C)c(=O)c2ccccc21	-7.78
CN(Cc1ccc(F)cc1)S(=O)(=O)N1CCOCC1	-118
O=S(=O)(NCc1ccccc1)N1CCCN(c2ccncc2)CC1	-0.943
O=C(c1cnc(C2CC2)nc1)N1CCCC(c2nccs2)C1 (stereo not drawn)	-138
CN(C)CCO[C@@H]1CC[C@H]2[C@H]1OCCN2C(=O)c1ccnnc1	-24.7
Cc1cnc(CN2CCN(c3nc(C)cs3)C(C)C2)cn1 (stereo not drawn)	-48.9
CN1CCC(c2cncc(-c3cccc(Cl)c3)n2)CC1	54.5
COc1ccc(-c2csc3c2c(N)nc(=O)n3CCN(C)C)cc1	-27.7

Compound	INHIBITION [%]
CO[C@@H]1CCN(Cc2ccc(C)o2)[C@H]1Cc1ccccc1	-45.5
CN(C)c1cc(CNC(=O)c2cc(Cl)ccn2)ccn1	-158
N#Cc1ccccc1CN1C[C@@H]2CC[C@H]1CN(C(=O)c1cccnc1)C2	-15.6
CN(Cc1ccc(F)cc1)C(=O)c1ccoc1CN1CCNC(=O)C1	-169
CN(C(=O)CN1CCOC(Cn2cccn2)C1)c1nccs1 (stereo not drawn)	-24.5
CC(C)(NCc1ccc(C#N)cc1)c1ccc2c(c1)OCO2	-0.993
Cc1ccc(C(=O)N2CCCCC2CN(C)C)cc1 (stereo not drawn)	-58.9
CN(Cc1ccco1)C[C@H]1OC[C@@H]2CCN(Cc3ccsc3)C[C@@H]21	67.3
Cn1cc(CN2C[C@H](N3CCOCC3)[C@@H]3OCCC[C@@H]32)cn1	-93.3
CN(C)CCN1CCC(CNCc2c[nH]nc2C(C)(C)C)CC1	-15.5
Cc1c(C)n(Cc2ccncc2)c2nc3c(c(N)c12)CCCC3	-12.1
CCN1CCCC1CN(CCN(C)C)S(=O)(=O)c1cccc(C#N)c1 (stereo not drawn)	60.4
CSc1ccc(-c2noc(CN(CC(C)C)CC(C)C)n2)cc1	-63.5
CCC(CNC1CCN(C(C)=O)CC1)Oc1cccc(C)c1 (stereo not drawn)	53.2
COc1ccc(C(=O)N2C[C@@H](c3ccccc3)[C@@H]3NCCCC[C@@H]32)cc1	-70.2
c1ccc(-n2nnnc2CNCC2CCCN2c2cccnn2)cc1 (stereo not drawn)	-59.9
COc1cccc(C(O)CNC(=O)CC2CCCCC2)c1 (stereo not drawn)	-143
CN1CCOC(CNCCOc2cccc(C#N)c2)C1 (stereo not drawn)	-70.4
CN(Cc1ccccc1)CC(O)Cn1cnc2sccc2c1=O (stereo not drawn)	62.1
O=C1COC2(CCN(c3ncccn3)CC2)CN1	-86
O=C1C(N2CCOCC2)CCCN1Cc1cccc(C(F)(F)F)c1 (stereo not drawn)	-61.2
Cc1nc(CN2CCCC(N(C)CCCc3ccccc3)C2)no1 (stereo not drawn)	-0.463
